Screening results from PubChem.
AmpC no deterg – qHTS Inhibitors of AmpC Beta-Lactamase (assay without detergent) | 0.52% of 330,000 active | AmpC nitrocefin hydrolysis, absorbance 480 nm, 0.0001% Triton | Potency, µM (titrated, usually from 57.1 µM), without a hit: at the highest dose activity change, negative = inhibition, hits mostly inhibitors | AID 485341, 2010;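 also: plate controls were no compound for no effect and no enzyme for full effect; nearly all actives have a fitted effect of over 20% in size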
Target sequence (P00811 whole entry, looked up): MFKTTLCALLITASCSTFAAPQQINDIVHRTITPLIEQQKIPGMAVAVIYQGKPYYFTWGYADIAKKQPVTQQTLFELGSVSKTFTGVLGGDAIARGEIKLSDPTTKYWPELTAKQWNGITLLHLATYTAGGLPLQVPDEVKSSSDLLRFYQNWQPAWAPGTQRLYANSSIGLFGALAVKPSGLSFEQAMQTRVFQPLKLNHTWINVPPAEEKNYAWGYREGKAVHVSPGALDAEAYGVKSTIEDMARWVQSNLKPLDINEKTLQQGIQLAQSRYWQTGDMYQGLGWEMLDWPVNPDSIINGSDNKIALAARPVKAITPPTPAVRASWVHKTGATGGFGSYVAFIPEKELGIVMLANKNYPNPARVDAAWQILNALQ
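20 mM phosphate pH 7.0 + 0.01% (detergent screen) or 0.0001% Triton X-100; 5.3 nM AmpC reagent; cpd preinc 15 min RT; nitrocefin (800 uM stock) to start; A480 q20 s × 4 min; Activity was normalised to no-enzyme and no-compound control wells.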
AMA1-RON2 inh – qHTS for Inhibitors of AMA1-RON; Towards Development of Antimalarial Drug Lead: Primary Screen; Plasmodium falciparum AMA1 (3D7) - RON2 peptide interaction; AlphaScreen AMA1-biotinylated RON2 peptide binding; Potency, µM (highest dose often 58.2 µM), without a hit: top-dose activity change, negative = inhibition, hits mostly inhibitors; 0.2% of 360,000 active; AID 720542, 2013;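 also: 0% = vehicle wells and -100% = peptide control; nearly all actives have a fitted effect of over 45% in size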
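AMA1 (3D7) with his tag at 25 nM final met compounds first, then biotinylated RON2 peptide at 25 nM; detection used donor plus acceptor beads, 10 µg/mL apiece, read by AlphaScreen after 30 min at room temperature.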
AmpC detergent – qHTS Inhibitors of AmpC Beta-Lactamase (assay with detergent); AmpC hydrolysis of nitrocefin, absorbance 480 nm, 0.01% Triton; Potency, µM (top dose mostly 114 µM), for inactives: at the highest dose activity change, negative = inhibition, usual class: inhibitors; 0.041% of 370,000 active;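 also: 0% = no-compound wells and -100% = no-enzyme wells; nearly all actives have a fitted effect of over 25% in size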
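AmpC (5.3 nM in the dispensed reagent) in 20 mM phosphate pH 7.0 with 0.01% (detergent screen) or 0.0001% Triton X-100 was preincubated with compounds for 15 min at room temperature. Nitrocefin was then added from an 800 uM solution, and hydrolysis was followed at 480 nm.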
Sm TGR block – qHTS Assay for the Inhibitors of Schistosoma Mansoni Peroxiredoxins | Schistosoma mansoni thioredoxin glutathione reductase (TGR), Q962Y6 | purified TGR, DTNB reduction, TNB absorbance 405 nm | Potency, µM (titrated, usually from 114 µM), without a hit: at the highest dose activity change, negative = inhibition, usual class: inhibitors | 3% of 360,000 active | AID 485364, 2010; also: nearly all actives have a fitted effect of over 60% in size
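Kinetic colorimetric format: TGR-catalysed, NADPH-driven DTNB reduction monitored via TNB absorbance. Enzyme dispensed at 20 nM; compound exposure 15 min at room temperature before reaction start.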
RE007 growth inh – qHTS Assay for Inhibitors of the HIV-1 protein Vpr | S. pombe RE007 Vpr strain, BacTiter-Glo ATP luminescence, 24 h | Potency, µM (titrated, usually from 92.2 µM), inactives show at the highest dose activity change, negative = less growth, usual class: inhibitors | 0.21% of 360,000 active; active = well fitted falling curve with a large enough effect; inconclusive = small, poorly fitted or top-dose-only effect; inactive = no such curve, though single readings can be large or run the other way; also: nearly all actives have a fitted effect of over 50% in size
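Fission yeast strain RE007, carrying one chromosomally integrated HIV-1 vpr copy, was seeded at OD 0.01 in PMG+AL medium with 23 nL pinned compound. After 24 h at 30 °C and 99% humidity, viability was read by BacTiter-Glo luminescence.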
* marks the source's active call; other numbers are inactive results; u = inconclusive; x = no result given; [ ] = another dose, or the depositor's remark. Compounds with a hit are over-represented: about 3.2% of the library has one in this group of screens. Unless noted, calls follow the shape of the dose curve; as a rule, active = well fitted curve in the direction sought with a large enough effect; inconclusive = small, poorly fitted or top-dose-only effect, or another doubt; inactive = no such curve, though single readings can be large; an effect the other way counts as inactive or inconclusive. Unless noted, % is scaled to controls: 0 for no effect and ±100 for the full control effect; potency is read from the fitted curve at half-maximal effect.

SMILES | AmpC no deterg | AMA1-RON2 inh | AmpC detergent | Sm TGR block | RE007 growth inh
O=C1C(=O)N(C2CCN(C(=O)c3ccccc3F)CC2)CCN1Cc1ccc(F)cc1 | x | x | 1% | -2% | x
CC1Cc2c([nH]c3ccccc23)C2c3ccccc3CN12 (centres undefined) | -16% | 6% | -3% | 22µM* | -7%
Cc1ccccc1NC(=O)Cc1nc(COC(=O)c2ccc(NC(N)=O)cc2)cs1 | -31% | 24% | x | x | 8%
CN(C(=O)Cn1c(=O)n(Cc2ccc(C(=O)NCc3ccc4c(c3)OCO4)cc2)c(=O)c2ccccc21)c1ccccc1 | x | x | 22% | 0% | x
COc1ccc(OC)c(S(=O)(=O)NCCc2sc(-c3ccc(C)cc3)nc2C)c1 | x | x | 6% | 1% | x
CCc1ccc(-c2nc(CS(=O)CC(=O)NCc3ccc4c(c3)OCO4)c(C)o2)cc1 (centres undefined) | 66% | -3% | 1% | 10µM* | 3%
CC(OC(=O)c1ccc(-c2ccc([N+](=O)[O-])cc2)o1)C(=O)NC(N)=O (centres undefined) | -17% | 1% | u | 4.5µM* | 2%
O=C1C2C3C=CC(CNS(=O)(=O)c4ccccc4)(O3)C2C(=O)N1c1ccc(Cl)cc1 (centres undefined) | -23% | -12% | -7% | 4µM* | 3.2µM*
CC(C)Oc1ccc(Cc2cnc(=S)[nH]c2N)cc1 | -44% | 80% | -15% | 71µM* | 0%
CN(C)c1ccc(C(=O)/C=C/c2ccccc2)cc1 | -25% | -14% | 0% | 5% | -18%
Cc1ccc2c(c1)C1CCCC3C1N2CC(=O)N3Cc1ccccc1 (centres undefined) | -35% | x | u | 50µM* | x
CCOC(=O)c1ccc2c(c1)N(CC(=O)N(C)c1ccccc1)C(=O)c1ccccc1S2 | x | x | -2% | 2% | x
O=C1c2cccnc2C(Nc2ccccc2Br)N1Cc1ccco1 (centres undefined) | 2% | -15% | -3% | 22µM* | 5%
CCOC(=O)CN1C(=O)S/C(=C/c2ccc(C)o2)C1=O | -22% | 4% | -2% | 40µM* | -6%
CCc1ccc(-n2nc(CO)c(C(=O)NC)n2)cc1 | x | x | 1% | 0% | x
CCOc1ccccc1CNC(=O)CCCN1C(=O)COc2ccc(C)cc21 | x | x | -7% | -5% | x
O=C(NC(=S)Nc1ccccc1Br)C1CCCC1 | -30% | 45% | 4% | 13µM* | u
CCOc1cc(/C=C2/NC(=O)N(Cc3ccccc3F)C2=O)ccc1O | -52% | 0% | -5% | u | 13%
CCc1ccc(C2CC(c3ccc(F)cc3)Nc3nc(N)nn32)cc1 (centres undefined) | 4.5µM* | 0% | 10% | 4% | -10%
O=C(c1ccc(Cl)cc1)N(Cc1ccco1)Cc1ccco1 | x | x | -3% | -2% | x
COc1ccc(Cn2c(NCC(C)C)nc3c2c(=O)n(C)c(=O)n3C)cc1 | x | x | 2% | -9% | x
O=C(CCn1c(=O)oc2cc(Cl)ccc21)Nc1ccc(O)cc1 | -20% | 4% | 6% | 1% | 2%
CCOc1ccc(C(C)=O)cc1CSc1nnnn1-c1ccc(O)cc1 | -38% | 5% | u | u | 10%
Cc1ccc(-n2nc(C)c(C(=O)NCCCN3CCN(c4cccc(Cl)c4)CC3)c2-n2cccc2)cc1 | x | x | 18% | 6% | x
Cc1ccc(-n2sc3ccccc3c2=O)cc1S(=O)(=O)N1CCCCC1 | -54% | -10% | -13% | -20% | 16µM*
C=CCn1c(O)c(CN2CCOCC2)c(C)c(C#N)c1=O | -19% | 15% | u | 40µM* | 3%
CCOC(=O)C1CCN(C(=O)Nc2ccc3c(c2)nc(C)n3C)CC1 | -24% | -1% | 1% | 2% | 6%
Cc1cccc(-c2nnn3c2nc(NCCc2ccc(S(N)(=O)=O)cc2)c2cc(Cl)ccc23)c1 | x | x | 11% | 8% | x
